Where a name gives a salt, the structure may show the parent alone.

The experiment concerns Danio rerio larvae (5 dpf). In words: habituation (activity change first vs second 5 min of 1-s interval sound, period 17) minus DMSO control (percentage points); higher = larger habituation measure than DMSO larvae. To be noted: 10 µM; exposure time: 3 h pre-incubation + 3 h imaging. As for the experimental part:
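Wild-type 5 dpf zebrafish larvae (n=48 per drug, 96-well plates, 28.5 °C) were exposed to Tocris FDA-approved library compounds at 10 µM (0.1% DMSO) for 3 h before and 3 h during imaging. Images were taken every 6 s during visual (moving coloured lines) and acoustic stimuli, and larvae were tracked with the DeepLabCut-based Z-LaP Tracker. Each behavioural measure is the treated-group mean minus the DMSO vehicle control mean (n=844), in percentage points. This mapping covers compounds with 4-character plate codes.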
Consider `C/C(O)=C(\C#N)C(=O)Nc1ccc(C(F)(F)F)cc1` [Teriflunomide], for which the habituation is -2.85.

For the molecule `CC(=O)S[C@@H]1CC2=CC(=O)CC[C@]2(C)[C@H]2CC[C@@]3(C)[C@@H](CC[C@@]34CCC(=O)O4)[C@H]12` [Spironolactone], the habituation was 2.5.

As to `CCN(Cc1ccncc1)C(=O)C(CO)c1ccccc1` (stereo not given) [Tropicamide], the habituation worked out at 2.39.

`C[C@H](Cc1cc2c(c(C(N)=O)c1)N(CCCO)CC2)NCCOc1ccccc1OCC(F)(F)F` [Silodosin]: the habituation came to 7.86.

For the molecule `COc1cc(Nc2c(C#N)cnc3cc(OCCCN4CCN(C)CC4)c(OC)cc23)c(Cl)cc1Cl` [Bosutinib], the habituation was 1.4.

Take `CN(CCOc1ccc(NS(C)(=O)=O)cc1)CCc1ccc(NS(C)(=O)=O)cc1` [Dofetilide]: the habituation amounted to 5.62.

In the case of `OC(CNCC(O)C1CCc2cc(F)ccc2O1)C1CCc2cc(F)ccc2O1` (stereo not given) [Nebivolol hydrochloride], the habituation was -10.1.

On to `COc1c(C)c2c(c(O)c1C/C=C(\C)CCC(=O)OCCN1CCOCC1)C(=O)OC2` [Mycophenolate mofetil], for which the habituation stood at 4.4.

`CC(c1cc2ccccc2s1)N(O)C(N)=O` (stereo not given) [Zileuton]: the habituation amounted to 7.74.

Turning to `C[C@]12CCC(=O)C=C1CC[C@@H]1[C@@H]2[C@@H](O)C[C@@]2(C)[C@H]1CC[C@]2(O)C(=O)CO` [Hydrocortisone], the habituation is 4.44.

Consider `O=C(Nc1c(Cl)cncc1Cl)c1ccc(OC(F)F)c(OCC2CC2)c1` [Roflumilast], for which the habituation was -2.44.

For the molecule `CN1CCC[C@@H]1Cc1c[nH]c2ccc(CCS(=O)(=O)c3ccccc3)cc12` [Eletriptan hydrobromide], the habituation is 7.41.

In the case of `Cn1cnc([N+](=O)[O-])c1Sc1ncnc2[nH]cnc12` [Azathioprine], the habituation was -3.52.

In the case of `Nc1cc(N2CCCCC2)nc(N)[n+]1[O-]` [Minoxidil], the habituation is 7.65.

With `CC(C)c1ccc2oc3nc(N)c(C(=O)O)cc3c(=O)c2c1` [Amlexanox], the habituation is -2.56.

On to `NC(=O)N1c2ccccc2C=Cc2ccccc21` [Carbamazepine], for which the habituation was determined as 2.97.

On to `CCC(=O)O[C@]1(C(=O)SCF)[C@H](C)C[C@H]2[C@@H]3C[C@H](F)C4=CC(=O)C=C[C@]4(C)[C@@]3(F)[C@@H](O)C[C@@]21C` [Fluticasone propionate], for which the habituation is 2.72.

On to `Cc1ccsc1C(=CCCN1CCC[C@@H](C(=O)O)C1)c1sccc1C` [Tiagabine hydrochloride], for which the habituation is 6.37.

Regarding `NS(=O)(=O)Cc1noc2ccccc12` [Zonisamide], the habituation is 1.66.

Consider `CCOc1nc2cccc(C(=O)O)c2n1Cc1ccc(-c2ccccc2-c2noc(=O)[nH]2)cc1` [Azilsartan], for which the habituation was 8.15.

Take `CCCCCCCCc1ccc(CCC(N)(CO)CO)cc1`: the habituation is -0.454.

Take `COc1cc2ncnc(Nc3ccc(F)c(Cl)c3)c2cc1OCCCN1CCOCC1` [Iressa]: the habituation was determined as 1.15.

`CCCCC(=O)N(Cc1ccc(-c2ccccc2-c2nnn[nH]2)cc1)[C@H](C(=O)O)C(C)C` [Valsartan]: the habituation came out at 2.48.

As for `O=C(O)CCCc1ccccc1` [Sodium 4-Phenylbutyrate], the habituation is -2.16.

Take `CN1CCC[C@@H]1CCO[C@](C)(c1ccccc1)c1ccc(Cl)cc1` [Clemastine fumarate]: the habituation was -6.62.

In the case of `CN(C)CC/C=C1/c2ccccc2COc2ccc(CC(=O)O)cc21` [Olopatadine hydrochloride], the habituation is -0.266.

Regarding `CCCc1nc(C(C)(C)O)c(C(=O)O)n1Cc1ccc(-c2ccccc2-c2nnn[nH]2)cc1` [Olmesartan], the habituation turned out to be 2.6.

For `O=C(NCC1CCCCN1)c1cc(OCC(F)(F)F)ccc1OCC(F)(F)F` (stereo not given) [Flecainide acetate], the habituation turned out to be 0.225.

Turning to `CCCN(CCC)S(=O)(=O)c1ccc(C(=O)O)cc1` [Probenecid], the habituation came to 3.79.

For the molecule `Nc1ccn([C@@H]2O[C@H](CO)[C@@H](O)C2(F)F)c(=O)n1` [Gemcitabine hydrochloride], the habituation is -1.55.

As for `COCCCOc1cc(C[C@@H](C[C@H](N)[C@@H](O)C[C@H](C(=O)NCC(C)(C)C(N)=O)C(C)C)C(C)C)ccc1OC` [Aliskiren hemifumarate], the habituation was determined as 8.44.

As for `CC1=Nc2ccc(Cl)cc2S(=O)(=O)N1` [Diazoxide], the habituation was determined as 8.87.

`Cn1nnc2c(C(N)=O)ncn2c1=O` [Temozolomide]: the habituation worked out at 4.81.

Turning to `COc1ccc(C[C@@H](C)NC[C@H](O)c2ccc(O)c(NC=O)c2)cc1` [Arformoterol tartrate], the habituation was -3.57.

In the case of `CCOc1cc(CC(=O)N[C@@H](CC(C)C)c2ccccc2N2CCCCC2)ccc1C(=O)O` [Repaglinide], the habituation is -7.53.

As for `CN(CCOc1ccc(CC2SC(=O)NC2=O)cc1)c1ccccn1` (stereo not given) [Rosiglitazone], the habituation came to 2.04.

As to `CC(=O)O[C@H]1C(=O)[C@@]2(C)[C@H]([C@H](OC(=O)c3ccccc3)[C@]3(O)C[C@H](OC(=O)[C@H](O)[C@@H](NC(=O)c4ccccc4)c4ccccc4)C(C)=C1C3(C)C)[C@]1(OC(C)=O)CO[C@@H]1C[C@@H]2O` [Taxol], the habituation was -3.28.

Consider `CCCc1nc2c(C)cc(-c3nc4ccccc4n3C)cc2n1Cc1ccc(-c2ccccc2C(=O)O)cc1` [Telmisartan], for which the habituation is -1.73.

Consider `CC(C)CN(C[C@@H](O)[C@H](Cc1ccccc1)NC(=O)O[C@H]1CO[C@H]2OCC[C@H]21)S(=O)(=O)c1ccc(N)cc1` [Darunavir], for which the habituation was 0.657.

For the molecule `O=c1[nH]c(=O)n([C@H]2C[C@H](O)[C@@H](CO)O2)cc1C(F)(F)F` [Trifluorothymidine], the habituation worked out at 6.83.
